# Over roughly 16,000 sequences, “rpm ratio (pull-down/input)” has its median near 0.5; the highest 2% begin near 5.5. The sample holds the highest values, similar sequences and a random draw of the others, so the mix is not that of the screen.
# Target: T1, MBP-FoxP3dN (Mus musculus, UniProt Q99JB6 188-423)
# T1 sequence: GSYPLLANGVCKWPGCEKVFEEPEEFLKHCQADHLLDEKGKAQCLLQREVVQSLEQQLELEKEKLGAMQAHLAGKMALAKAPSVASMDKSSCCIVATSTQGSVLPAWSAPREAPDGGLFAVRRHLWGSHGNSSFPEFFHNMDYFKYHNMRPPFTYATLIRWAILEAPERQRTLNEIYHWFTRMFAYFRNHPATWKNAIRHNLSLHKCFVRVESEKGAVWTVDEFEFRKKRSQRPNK
# Experiment: PD-seq (MBP pull-down with sequencing); 20 mM Tris-HCl pH 7.5, 100 mM NaCl, 1.5 mM MgCl2, 0.4 uM protein, 0.1 uM dsDNA library, 30 min, room temperature, amylose pull-down; high values mean tight binding
# Settings: protein: recombinant; tags: His6-MBP; chain copies: 2; dsDNA, one strand shown
# Outline: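 His6-MBP-tagged mouse FoxP3 or FoxP1 fragment lacking the N-terminus, expressed in E. coli, was mixed at 0.4 µM with 0.1 µM Klenow-filled double-stranded degenerate DNA library. Incubation was 30 min at room temperature in Tris pH 7.5 buffer with NaCl and MgCl2. Complexes were caught on amylose resin and washed three times; DNA was released with proteinase K, PCR-barcoded and Illumina-sequenced. Binding is reads-per-million enrichment, pull-down over input, with replicates pooled.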
row,Sequence,binding signal
1,GATGATTGTTCTCCCAGCTGATGAATTGTGTTTTTCGAGTAAACAAATTTTCCTAATCTTTCTGTTCAAGCGCCATCTAC,6.66 RPM ratio (pull-down/input)
2,GATGATTGTTCTCCCAGCTGATGAATTCGTGCCATCGAGTAAACAAATTTTCCTAATCTTTCTGTTCAAGCGCCATCTAC,2.18 RPM ratio (pull-down/input)
3,GATGATTGTTCTCCCAGCTGATGAATTGTTCACGTCGAGTAAACAAATTTTCCTAATCTTTCTGTTCAAGCGCCATCTAC,0.396 RPM ratio (pull-down/input)
4,GATGATTGTTCTCCCAGCTGATGAATTCTCAGCATCGAGTAAACAAATTTTCCTAATCTTTCTGTTCAAGCGCCATCTAC,0.635 RPM ratio (pull-down/input)
5,GATGATTGTTCTCCCAGCTGATGAATTCTTAGCCTCGAGTAAACAAATTTTCCTAATCTTTCTGTTCAAGCGCCATCTAC,0.373 RPM ratio (pull-down/input)
6,GATGATTGTTCTCCCAGCTGATGAATTCCGACTCTCGAGTAAACAAATTTTCCTAATCTTTCTGTTCAAGCGCCATCTAC,2.16 RPM ratio (pull-down/input)
7,GATGATTGTTCTCCCAGCTGATGAATTTTTTATATCGAGTAAACAAATTTTCCTAATCTTTCTGTTCAAGCGCCATCTAC,0.31 RPM ratio (pull-down/input)
8,GATGATTGTTCTCCCAGCTGATGAATTTGTCACTTCGAGTAAACAAATTTTCCTAATCTTTCTGTTCAAGCGCCATCTAC,5.39 RPM ratio (pull-down/input)
9,GATGATTGTTCTCCCAGCTGATGAATTATTAGGTTCGAGTAAACAAATTTTCCTAATCTTTCTGTTCAAGCGCCATCTAC,0.47 RPM ratio (pull-down/input)
10,GATGATTGTTCTCCCAGCTGATGAATTCTTTGATTCGAGTAAACAAATTTTCCTAATCTTTCTGTTCAAGCGCCATCTAC,0.276 RPM ratio (pull-down/input)
11,GATGATTGTTCTCCCAGCTGATGAATTCGTCACGTCGAGTAAACAAATTTTCCTAATCTTTCTGTTCAAGCGCCATCTAC,1.77 RPM ratio (pull-down/input)
12,GATGATTGTTCTCCCAGCTGATGAATTGTATCGGTCGAGTAAACAAATTTTCCTAATCTTTCTGTTCAAGCGCCATCTAC,0.882 RPM ratio (pull-down/input)
13,GATGATTGTTCTCCCAGCTGATGAATTTTGTTCTTCGAGTAAACAAATTTTCCTAATCTTTCTGTTCAAGCGCCATCTAC,1.21 RPM ratio (pull-down/input)
14,GATGATTGTTCTCCCAGCTGATGAATTAGTAAATTCGAGTAAACAAATTTTCCTAATCTTTCTGTTCAAGCGCCATCTAC,0.68 RPM ratio (pull-down/input)
15,GATGATTGTTCTCCCAGCTGATGAATTTGCCTCCTCGAGTAAACAAATTTTCCTAATCTTTCTGTTCAAGCGCCATCTAC,2.37 RPM ratio (pull-down/input)
16,GATGATTGTTCTCCCAGCTGATGAATTTTTTGTTTCGAGTAAACAAATTTTCCTAATCTTTCTGTTCAAGCGCCATCTAC,0.423 RPM ratio (pull-down/input)
17,GATGATTGTTCTCCCAGCTGATGAATTAACTGTGTCGAGTAAACAAATTTTCCTAATCTTTCTGTTCAAGCGCCATCTAC,0.556 RPM ratio (pull-down/input)
18,GATGATTGTTCTCCCAGCTGATGAATTTCCTGTGTCGAGTAAACAAATTTTCCTAATCTTTCTGTTCAAGCGCCATCTAC,0.352 RPM ratio (pull-down/input)
19,GATGATTGTTCTCCCAGCTGATGAATTTTTTACGTCGAGTAAACAAATTTTCCTAATCTTTCTGTTCAAGCGCCATCTAC,0.246 RPM ratio (pull-down/input)
20,GATGATTGTTCTCCCAGCTGATGAATTGTTTATTTCGAGTAAACAAATTTTCCTAATCTTTCTGTTCAAGCGCCATCTAC,6.99 RPM ratio (pull-down/input)
21,GATGATTGTTCTCCCAGCTGATGAATTAGTCCGCTCGAGTAAACAAATTTTCCTAATCTTTCTGTTCAAGCGCCATCTAC,0.349 RPM ratio (pull-down/input)

row,Sequence,binding signal
1,GATGATTGTTCTCCCAGCTGATGAATTGTGTTTATCGAGTAAACAAATTTTCCTAATCTTTCTGTTCAAGCGCCATCTAC,8.53 RPM ratio (pull-down/input)
2,GATGATTGTTCTCCCAGCTGATGAATTAATAGAGTCGAGTAAACAAATTTTCCTAATCTTTCTGTTCAAGCGCCATCTAC,0.294 RPM ratio (pull-down/input)
3,GATGATTGTTCTCCCAGCTGATGAATTGTGGTACTCGAGTAAACAAATTTTCCTAATCTTTCTGTTCAAGCGCCATCTAC,1.06 RPM ratio (pull-down/input)
4,GATGATTGTTCTCCCAGCTGATGAATTAGTGAATTCGAGTAAACAAATTTTCCTAATCTTTCTGTTCAAGCGCCATCTAC,0.976 RPM ratio (pull-down/input)
5,GATGATTGTTCTCCCAGCTGATGAATTGATGCCATCGAGTAAACAAATTTTCCTAATCTTTCTGTTCAAGCGCCATCTAC,3.67 RPM ratio (pull-down/input)
6,GATGATTGTTCTCCCAGCTGATGAATTGGTGCTTTCGAGTAAACAAATTTTCCTAATCTTTCTGTTCAAGCGCCATCTAC,1.06 RPM ratio (pull-down/input)
7,GATGATTGTTCTCCCAGCTGATGAATTCCCTGTGTCGAGTAAACAAATTTTCCTAATCTTTCTGTTCAAGCGCCATCTAC,0.347 RPM ratio (pull-down/input)
8,GATGATTGTTCTCCCAGCTGATGAATTATTGTTATCGAGTAAACAAATTTTCCTAATCTTTCTGTTCAAGCGCCATCTAC,3.55 RPM ratio (pull-down/input)
9,GATGATTGTTCTCCCAGCTGATGAATTCGCATGTTCGAGTAAACAAATTTTCCTAATCTTTCTGTTCAAGCGCCATCTAC,1.95 RPM ratio (pull-down/input)
10,GATGATTGTTCTCCCAGCTGATGAATTGAGCAGCTCGAGTAAACAAATTTTCCTAATCTTTCTGTTCAAGCGCCATCTAC,1.12 RPM ratio (pull-down/input)
11,GATGATTGTTCTCCCAGCTGATGAATTTCCACGATCGAGTAAACAAATTTTCCTAATCTTTCTGTTCAAGCGCCATCTAC,0.211 RPM ratio (pull-down/input)
12,GATGATTGTTCTCCCAGCTGATGAATTATGCAACTCGAGTAAACAAATTTTCCTAATCTTTCTGTTCAAGCGCCATCTAC,6.6 RPM ratio (pull-down/input)
13,GATGATTGTTCTCCCAGCTGATGAATTTTGTTTTTCGAGTAAACAAATTTTCCTAATCTTTCTGTTCAAGCGCCATCTAC,7.43 RPM ratio (pull-down/input)
14,GATGATTGTTCTCCCAGCTGATGAATTCTTTGTGTCGAGTAAACAAATTTTCCTAATCTTTCTGTTCAAGCGCCATCTAC,0.573 RPM ratio (pull-down/input)
15,GATGATTGTTCTCCCAGCTGATGAATTGTACTACTCGAGTAAACAAATTTTCCTAATCTTTCTGTTCAAGCGCCATCTAC,0.546 RPM ratio (pull-down/input)
16,GATGATTGTTCTCCCAGCTGATGAATTGTGCAACTCGAGTAAACAAATTTTCCTAATCTTTCTGTTCAAGCGCCATCTAC,6.92 RPM ratio (pull-down/input)
17,GATGATTGTTCTCCCAGCTGATGAATTCTTTGCATCGAGTAAACAAATTTTCCTAATCTTTCTGTTCAAGCGCCATCTAC,0.99 RPM ratio (pull-down/input)
18,GATGATTGTTCTCCCAGCTGATGAATTTTGCCTTTCGAGTAAACAAATTTTCCTAATCTTTCTGTTCAAGCGCCATCTAC,5.56 RPM ratio (pull-down/input)
19,GATGATTGTTCTCCCAGCTGATGAATTCTCCCGTTCGAGTAAACAAATTTTCCTAATCTTTCTGTTCAAGCGCCATCTAC,0.247 RPM ratio (pull-down/input)
20,GATGATTGTTCTCCCAGCTGATGAATTTAGTTAGTCGAGTAAACAAATTTTCCTAATCTTTCTGTTCAAGCGCCATCTAC,2.54 RPM ratio (pull-down/input)
21,GATGATTGTTCTCCCAGCTGATGAATTATGCGTGTCGAGTAAACAAATTTTCCTAATCTTTCTGTTCAAGCGCCATCTAC,5.88 RPM ratio (pull-down/input)

row,Sequence,binding signal
1,GATGATTGTTCTCCCAGCTGATGAATTGAATGATTCGAGTAAACAAATTTTCCTAATCTTTCTGTTCAAGCGCCATCTAC,0.737 RPM ratio (pull-down/input)
2,GATGATTGTTCTCCCAGCTGATGAATTCATTTGTTCGAGTAAACAAATTTTCCTAATCTTTCTGTTCAAGCGCCATCTAC,3.73 RPM ratio (pull-down/input)
3,GATGATTGTTCTCCCAGCTGATGAATTCCCACTCTCGAGTAAACAAATTTTCCTAATCTTTCTGTTCAAGCGCCATCTAC,0.323 RPM ratio (pull-down/input)
4,GATGATTGTTCTCCCAGCTGATGAATTGTGGCTGTCGAGTAAACAAATTTTCCTAATCTTTCTGTTCAAGCGCCATCTAC,1.13 RPM ratio (pull-down/input)
5,GATGATTGTTCTCCCAGCTGATGAATTGACGTCTTCGAGTAAACAAATTTTCCTAATCTTTCTGTTCAAGCGCCATCTAC,0.448 RPM ratio (pull-down/input)
6,GATGATTGTTCTCCCAGCTGATGAATTGCATCTCTCGAGTAAACAAATTTTCCTAATCTTTCTGTTCAAGCGCCATCTAC,4.07 RPM ratio (pull-down/input)
7,GATGATTGTTCTCCCAGCTGATGAATTCCTTTTATCGAGTAAACAAATTTTCCTAATCTTTCTGTTCAAGCGCCATCTAC,0.345 RPM ratio (pull-down/input)
8,GATGATTGTTCTCCCAGCTGATGAATTGTAAAGATCGAGTAAACAAATTTTCCTAATCTTTCTGTTCAAGCGCCATCTAC,0.29 RPM ratio (pull-down/input)
9,GATGATTGTTCTCCCAGCTGATGAATTATGGCTCTCGAGTAAACAAATTTTCCTAATCTTTCTGTTCAAGCGCCATCTAC,0.643 RPM ratio (pull-down/input)
10,GATGATTGTTCTCCCAGCTGATGAATTTCATGATTCGAGTAAACAAATTTTCCTAATCTTTCTGTTCAAGCGCCATCTAC,0.692 RPM ratio (pull-down/input)
11,GATGATTGTTCTCCCAGCTGATGAATTTGACTTTTCGAGTAAACAAATTTTCCTAATCTTTCTGTTCAAGCGCCATCTAC,0.49 RPM ratio (pull-down/input)
12,GATGATTGTTCTCCCAGCTGATGAATTTTGTCATTCGAGTAAACAAATTTTCCTAATCTTTCTGTTCAAGCGCCATCTAC,4.89 RPM ratio (pull-down/input)
13,GATGATTGTTCTCCCAGCTGATGAATTGCTACCGTCGAGTAAACAAATTTTCCTAATCTTTCTGTTCAAGCGCCATCTAC,0.615 RPM ratio (pull-down/input)
14,GATGATTGTTCTCCCAGCTGATGAATTAACAAATTCGAGTAAACAAATTTTCCTAATCTTTCTGTTCAAGCGCCATCTAC,0.494 RPM ratio (pull-down/input)
15,GATGATTGTTCTCCCAGCTGATGAATTTCTAATTTCGAGTAAACAAATTTTCCTAATCTTTCTGTTCAAGCGCCATCTAC,0.301 RPM ratio (pull-down/input)
16,GATGATTGTTCTCCCAGCTGATGAATTTCTTAGGTCGAGTAAACAAATTTTCCTAATCTTTCTGTTCAAGCGCCATCTAC,0.273 RPM ratio (pull-down/input)
17,GATGATTGTTCTCCCAGCTGATGAATTTGTTAGGTCGAGTAAACAAATTTTCCTAATCTTTCTGTTCAAGCGCCATCTAC,5.73 RPM ratio (pull-down/input)
18,GATGATTGTTCTCCCAGCTGATGAATTAGGCACGTCGAGTAAACAAATTTTCCTAATCTTTCTGTTCAAGCGCCATCTAC,1.03 RPM ratio (pull-down/input)
19,GATGATTGTTCTCCCAGCTGATGAATTGCATCTTTCGAGTAAACAAATTTTCCTAATCTTTCTGTTCAAGCGCCATCTAC,5.4 RPM ratio (pull-down/input)
20,GATGATTGTTCTCCCAGCTGATGAATTAAGCGCCTCGAGTAAACAAATTTTCCTAATCTTTCTGTTCAAGCGCCATCTAC,1.4 RPM ratio (pull-down/input)
21,GATGATTGTTCTCCCAGCTGATGAATTCTGTATTTCGAGTAAACAAATTTTCCTAATCTTTCTGTTCAAGCGCCATCTAC,4.09 RPM ratio (pull-down/input)

# Source: paper PMC12820563, “FoxP3 forms a head-to-head dimer in vivo and stabilizes its multimerization on adjacent microsatellites”
